PubChem BioAssay
Calls of active or inactive are those of the source. Unless noted, no rule for the calls is given here.

Assays:
[1] = test system: Wnt5a (protein binding on small-molecule microarray); assay: Wnt5a binders on small-molecule microarray, primary screen, biophysical, 635/667 nm fluorescence (AID 1142); conditions: 635 nm fluorescence, higher = more signal;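 also: fluorescence read at 667 nm with signal to noise per printed feature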
[2] = cell viability in Huh7 cells, primary screen, cytotoxicity control for HCV replication inhibitor project, CellTiter-Glo luminescence, basal, 48 h (AID 1143); conditions: Huh7 HCV replicon, higher = more signal, called active from +8 up or from −8 down;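 also: Huh7 hepatoma cells carrying a hepatitis C replication reporter with no stimulus; test concentration not given here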
[3] = P. aeruginosa biofilm formation inhibitors, primary screen, PAO1 strain, BacTiter-Glo luminescence, LB-PBS (AID 1144); conditions: 12 h, higher = more signal
[4] = CREB reporter modulators without forskolin, primary screen, cell-based, PC12, CRE-LacZ reporter, unstimulated (AID 1145); conditions: no forskolin, luminescence, 4.5 h, higher = more signal, called active from +8 up or from −8 down
[5] = CREB reporter modulators under forskolin, primary screen, cell-based, PC12, CRE-LacZ reporter, forskolin-stimulated (AID 1146); conditions: luminescence, 4.5 h, higher = more signal, called active from +8 up or from −8 down;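 also: PC12 cells with 6xCRE LacZ reporter stimulated by forskolin 10 µM; beta-galactosidase reporter signal reflecting CREB driven transcription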
[6] = molecular target: Streptavidin (Streptomyces avidinii) (UniProt P22629); assay: streptavidin binders on small-molecule microarray, primary screen, artefact control for SMM compound annotation, biophysical, 635/667 nm fluorescence (AID 1147); conditions: streptavidin binding, higher = more signal;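 also: signal reflects streptavidin binding to arrayed compounds as a control protein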
Chain of Streptavidin (Streptomyces avidinii) (P22629 whole entry, looked up): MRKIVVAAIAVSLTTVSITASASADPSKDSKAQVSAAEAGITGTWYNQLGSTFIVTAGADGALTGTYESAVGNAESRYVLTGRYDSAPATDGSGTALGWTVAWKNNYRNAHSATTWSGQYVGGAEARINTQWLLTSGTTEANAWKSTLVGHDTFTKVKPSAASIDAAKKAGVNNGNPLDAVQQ

[7] = small-molecule binders of probe aInhba, primary screen, biochemical, small-molecule microarray, 635/667 nm fluorescence (AID 1148); conditions: higher = more signal;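 also: score merges 667nm spot fluorescence with signal-to-noise for antibody binding to printed compounds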
[8] = molecular target: Torsin-1A (Homo sapiens) (UniProt O14656); assay: torsin A binders from cell lysate, primary screen, small-molecule microarray, wild-type, 635/667 nm (AID 1149); conditions: COS7 hTOR1A-WT lysate, 635 nm fluorescence, higher = more signal
Chain of Torsin-1A (Homo sapiens) (O14656 whole entry, looked up): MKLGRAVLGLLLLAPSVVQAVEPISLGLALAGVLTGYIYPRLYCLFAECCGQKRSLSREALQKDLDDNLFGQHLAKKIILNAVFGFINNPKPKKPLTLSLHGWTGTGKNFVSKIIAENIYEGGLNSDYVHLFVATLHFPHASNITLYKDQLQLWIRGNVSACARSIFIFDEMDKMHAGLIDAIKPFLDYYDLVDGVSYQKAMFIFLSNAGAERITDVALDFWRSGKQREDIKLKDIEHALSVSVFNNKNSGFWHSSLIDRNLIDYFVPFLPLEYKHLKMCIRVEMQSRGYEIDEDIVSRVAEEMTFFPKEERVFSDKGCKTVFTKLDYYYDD

[9] = molecular target: Torsin-1A (Homo sapiens) (UniProt O14656); assay: small-molecule binders of mutant TOR1A in lysate, primary screen, cell lysate, small-molecule microarray, COS7 lysate, 635/667 nm fluorescence (AID 1150); conditions: COS7 hTOR1A mutant lysate, 635 nm fluorescence, higher = more signal;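 also: score pools 667 nm emission and signal to noise measuring lysate protein binding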
[10] = test system: Sonic hedgehog protein (Shh); assay: small-molecule binders of Shh protein, primary screen, biochemical, small-molecule microarray, 635/667 nm fluorescence (AID 1151); conditions: small-molecule microarray binding, 635 nm fluorescence; higher = more signal;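 also: Shh protein binding to compounds spotted on small-molecule microarray slides; score combines spot fluorescence intensity with signal-to-noise across triplicate slides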
[11] = E. coli DRC41 culture turbidity changes, primary screen, E. coli filamentation inducer project, strain DRC41, OD650, 48 h (AID 1152);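 also: E. coli MC1000 strain DRC41 lacking acrAB efflux pump and sulA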; conditions: E. coli DRC41 (acrAB sulA), higher = more signal, called active from +8 up or from −8 down
[12] = small-molecule binders of probe aLefty1, primary screen, biochemical, small-molecule microarray, 635/667 nm fluorescence (AID 1153); conditions: higher = more signal;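 also: score merges spot fluorescence with signal-to-noise ratio from the scanned slide images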
[13] = PSAC antagonists in infected red cells, primary screen, cell-based, P. falciparum Indochina, OD700, 1 h (AID 1154); conditions: P. falciparum Indochina infected RBC osmotic lysis, higher = more signal, called active from +8 up or from −8 down
[14] = PSAC antagonists in infected red cells, primary screen, cell-based, P. falciparum Indochina, OD700, 2 h (AID 1155);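 also: lysis reports solute entry through the parasite surface anion channel PSAC; channel blockers reduce lysis of infected cells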; conditions: P. falciparum Indochina infected erythrocytes, osmotic lysis OD700; higher = more signal, called active from +8 up or from −8 down
[15] = osmotic lysis modulators in infected erythrocytes, primary screen, PSAC antagonist project, cell-based, P. falciparum Indochina, OD700, 3 h (AID 1156); conditions: higher = more signal, called active from +8 up or from −8 down
[16] = PSAC antagonists in infected red cells, primary screen, cell-based, P. falciparum Indochina, OD700, 18 h (AID 1157); conditions: P. falciparum Indochina infected erythrocytes, osmotic lysis OD700, 18 h; higher = more signal, called active from +8 up or from −8 down
[17] = modulators of S6 phosphorylation in cells, primary screen, cell-based, A549, cytoblot, luminescence, serum-stimulated (AID 1158); conditions: A549 phospho-S6 cytoblot, 5 h, higher = more signal;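 also: serum-stimulated A549 lung adenocarcinoma cells; signal is phosphorylated S6 detected by cytoblot immunostaining with HRP secondary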
[18] = molecular target: NADPH oxidase 2 (Homo sapiens) (UniProt P04839); assay: NOX2-dependent H2O2 signal modulators, primary screen, NOX inhibitor project, cell-based, HEK293-NOX2, PMA-stimulated, Amplex Red fluorescence (AID 1159); conditions: 45 min, higher = more signal, called active from +8 up or from −8 down; also: test concentration not given here
Chain of NADPH oxidase 2 (Homo sapiens) (P04839 whole entry, looked up): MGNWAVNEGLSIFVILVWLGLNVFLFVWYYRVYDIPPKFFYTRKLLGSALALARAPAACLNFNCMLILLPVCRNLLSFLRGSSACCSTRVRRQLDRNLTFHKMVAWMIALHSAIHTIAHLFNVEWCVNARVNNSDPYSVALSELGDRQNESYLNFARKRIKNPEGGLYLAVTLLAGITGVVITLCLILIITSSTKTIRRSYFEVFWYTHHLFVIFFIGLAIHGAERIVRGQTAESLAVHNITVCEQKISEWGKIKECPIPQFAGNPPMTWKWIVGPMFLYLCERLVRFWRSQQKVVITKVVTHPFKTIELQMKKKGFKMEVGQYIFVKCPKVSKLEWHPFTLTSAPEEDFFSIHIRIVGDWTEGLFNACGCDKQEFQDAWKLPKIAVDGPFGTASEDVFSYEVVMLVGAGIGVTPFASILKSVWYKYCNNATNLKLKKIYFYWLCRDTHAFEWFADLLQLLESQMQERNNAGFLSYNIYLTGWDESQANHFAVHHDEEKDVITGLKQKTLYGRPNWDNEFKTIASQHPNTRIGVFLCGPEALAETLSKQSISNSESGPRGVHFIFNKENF

[19] = molecular target: NADPH oxidase 4 (Homo sapiens) (UniProt Q9NPH5); assay: NOX4-dependent H2O2 signal modulators, primary screen, NOX inhibitor project, cell-based, HEK293-NOX4, tetracycline-induced, Amplex Red fluorescence (AID 1160); conditions: 45 min, higher = more signal, called active from +8 up or from −8 down
Chain of NADPH oxidase 4 (Homo sapiens) (Q9NPH5 whole entry, looked up): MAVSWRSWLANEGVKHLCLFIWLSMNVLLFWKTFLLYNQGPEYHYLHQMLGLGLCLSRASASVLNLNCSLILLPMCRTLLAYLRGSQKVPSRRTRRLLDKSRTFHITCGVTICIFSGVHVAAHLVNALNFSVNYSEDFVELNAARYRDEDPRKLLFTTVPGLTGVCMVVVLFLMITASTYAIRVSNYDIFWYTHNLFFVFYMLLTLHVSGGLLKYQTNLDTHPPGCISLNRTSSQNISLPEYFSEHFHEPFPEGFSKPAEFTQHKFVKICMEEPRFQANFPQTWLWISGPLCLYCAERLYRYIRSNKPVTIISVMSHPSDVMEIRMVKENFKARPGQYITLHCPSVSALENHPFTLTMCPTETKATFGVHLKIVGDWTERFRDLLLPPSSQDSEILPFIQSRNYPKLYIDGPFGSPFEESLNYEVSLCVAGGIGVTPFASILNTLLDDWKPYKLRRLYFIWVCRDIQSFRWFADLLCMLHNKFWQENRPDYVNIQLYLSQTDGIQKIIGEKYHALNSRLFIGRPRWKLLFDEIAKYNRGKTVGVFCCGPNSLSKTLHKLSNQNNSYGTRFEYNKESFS

[20] = molecular target: NADPH oxidase 5 (Homo sapiens) (UniProt Q96PH1); assay: NOX5-dependent H2O2 signal modulators, primary screen, NOX inhibitor project, cell-based, HEK293-NOX5, Amplex Red fluorescence (AID 1161); conditions: HEK293-NOX5, ionomycin, 45 min, higher = more signal
Chain of NADPH oxidase 5 (Homo sapiens) (Q96PH1 whole entry, looked up): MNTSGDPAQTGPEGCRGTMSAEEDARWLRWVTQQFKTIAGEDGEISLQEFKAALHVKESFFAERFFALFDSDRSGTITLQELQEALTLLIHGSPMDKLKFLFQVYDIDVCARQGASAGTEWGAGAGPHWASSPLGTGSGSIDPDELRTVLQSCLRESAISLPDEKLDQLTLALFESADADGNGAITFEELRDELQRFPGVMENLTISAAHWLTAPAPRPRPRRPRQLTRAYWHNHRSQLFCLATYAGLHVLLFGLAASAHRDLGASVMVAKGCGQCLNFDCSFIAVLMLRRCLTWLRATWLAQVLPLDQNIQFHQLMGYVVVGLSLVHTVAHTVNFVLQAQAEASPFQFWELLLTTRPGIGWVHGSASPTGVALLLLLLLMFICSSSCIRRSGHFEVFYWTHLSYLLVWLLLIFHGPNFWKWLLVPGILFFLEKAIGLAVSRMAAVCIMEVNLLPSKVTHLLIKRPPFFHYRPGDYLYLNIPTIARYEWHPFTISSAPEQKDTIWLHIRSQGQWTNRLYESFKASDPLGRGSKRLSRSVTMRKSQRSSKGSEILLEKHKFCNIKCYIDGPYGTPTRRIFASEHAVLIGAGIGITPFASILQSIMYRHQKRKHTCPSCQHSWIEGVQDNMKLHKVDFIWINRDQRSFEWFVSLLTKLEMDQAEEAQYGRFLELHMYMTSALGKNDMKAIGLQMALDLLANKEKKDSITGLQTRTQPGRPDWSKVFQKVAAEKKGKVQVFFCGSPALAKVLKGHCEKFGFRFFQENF

Structure (SMILES) | composite z-score [1] | z-score [2] | z-score [3] | z-score [4] | z-score [5] | composite z-score [6] | composite z-score [7] | composite z-score [8] | composite z-score [9] | composite z-score [10] | z-score [11] | composite z-score [12] | z-score [13] | z-score [14] | z-score [15] | z-score [16] | z-score [17] | z-score [18] | z-score [19] | z-score [20]
CCOC(=O)C[C@H]1[C@H](OC(=O)Cc2ccc3c(c2)OCO3)[C@@H](NC(=O)Cc2ccc(OC)cc2)c2cc(OCCCO)ccc2N1C(=O)Cc1ccc(OC)cc1 | -0.31 | -0.972 (inactive) | -0.805 (inactive) | 1.52 (inactive) | -0.0811 (inactive) | 0.699 | -0.154 | 0.142 | 0.209 | 0.106 | 1.91 (inactive) | -0.15 | 10.7 (active) | 0.647 (inactive) | -1.02 (inactive) | -0.395 (inactive) | 1.68 | -0.988 (inactive) | 0.754 (inactive) | 0.404
CC(C)(C)N1CC=CC23O[C@@H]4C=CCOC(=O)[C@@H]4[C@H]2C(=O)N(CCO)[C@@H]3C1=O (stereo not given in full) | -0.887 | 0.262 (inactive) | 1.7 (inactive) | 0.744 (inactive) | 1.07 (inactive) | -1.61 | -0.32 | -2.49 | -1.07 | -0.863 | -0.476 (inactive) | -0.0967 | 0.55 (inactive) | 0.184 (inactive) | 0.0221 (inactive) | 0.526 (inactive) | -0.694 | 1.09 (inactive) | 1.32 (inactive) | 1.59
CC[C@@H]1C=C(C(=O)O)[C@H](c2ccc(OC)cc2)N1S(=O)(=O)c1ccc(C)cc1 | 0.0237 | -1.09 (inactive) | 1.01 (inactive) | 0.0798 (inactive) | 0.0935 (inactive) | 0.114 | -0.016 | -0.579 | 0.316 | -0.236 | -1.46 (inactive) | -0.0449 | 0.785 (inactive) | 0.453 (inactive) | -0.51 (inactive) | 0.437 (inactive) | -0.458 | 0.339 (inactive) | -0.517 (inactive) | -0.215
COc1ccc([Si](C)(C)[C@H]2[C@H](CC(=O)N3Cc4ccccc4C[C@H]3CO)O[C@@]3(C(=O)N(C)c4c(Br)cc(C)cc43)[C@@H]2C)cc1 | 0.144 | -7.74 (inactive) | -0.324 (inactive) | 7.68 (inactive) | -1.29 (inactive) | 0.298 | -0.0087 | 0.573 | 0.435 | 2.11 | -1.05 (inactive) | 0.297 | 9.31 (active) | 2.16 (inactive) | 1.31 (inactive) | 1.68 (inactive) | 0.0914 | 0.0544 (inactive) | 0.794 (inactive) | 0.136
COc1cc(OC)c(C(O)C2C=CC3C(=O)N(c4ccccc4)C(=O)C3N2Nc2ccc(C(C)C)cc2)cc1Br (stereo not given) | 0.386 | -0.942 (inactive) | -1.49 (inactive) | 1.78 (inactive) | -0.567 (inactive) | 1.71 | 0.136 | 0.255 | 0.345 | 0.415 | 0.857 (inactive) | -0.0889 | 2.94 (inactive) | 1.93 (inactive) | -0.255 (inactive) | 1.49 (inactive) | -1.06 | 0.0256 (inactive) | -3.73 (inactive) | -2.24
C=C(CCCC)/C(=C/C[C@H](OC(C)=O)c1cccc(OCCO)c1)c1cnc2ccccc2c1 | 0.0596 | -0.717 (inactive) | 0.768 (inactive) | 7.36 (inactive) | -0.134 (inactive) | 0.247 | -0.208 | -0.268 | -0.348 | 0.477 | 0.186 (inactive) | -0.193 | 23.7 (active) | 6.09 (inactive) | 1.94 (inactive) | 1.34 (inactive) | -0.33 | -0.532 (inactive) | -0.294 (inactive) | -1.76
C=CCNC(=O)[C@H]1[C@@H]2C(=O)O[C@@H](c3ccccc3)[C@@H](c3ccccc3)N2[C@@H](c2ccccc2OCCO)[C@]12C(=O)N(C(=O)OCCOC)c1ccc(C#Cc3ccc(OC)cc3)cc12 | 0.571 | -2.77 (inactive) | -0.394 (inactive) | 1.12 (inactive) | -0.261 (inactive) | 0.12 | -0.149 | 0.292 | 0.51 | 0.168 | 0.296 (inactive) | 0.0114 | 2.46 (inactive) | 1.98 (inactive) | 0.0435 (inactive) | 1.25 (inactive) | 0.638 | 1.74 (inactive) | 0.404 (inactive) | 0.673
[N-]=[N+]=NCc1ccccc1[C@@H]1OC(c2ccc(OCCCO)cc2)=N[C@]1(Cc1ccccc1N=[N+]=[N-])C(=O)NCC(O)CO (stereo not given in full) | 0.88 | -1.49 (inactive) | 0.12 (inactive) | 0.47 (inactive) | -0.806 (inactive) | 1.74 | 0.791 | 0.553 | 1.65 | -0.771 | 0.553 (inactive) | 1.31 | 20.2 (active) | 5.06 (inactive) | 1.09 (inactive) | 1.1 (inactive) | -0.0256 | -0.868 (inactive) | 0.704 (inactive) | 1.5
Cc1ccc(S[C@]2(C(=O)NCC(F)(F)F)CC(=O)N(Cc3ccccc3C(F)(F)F)[C@@H]2c2ccc(CO)cc2)cc1 | -0.186 | 0.518 (inactive) | 0.0205 (inactive) | -0.349 (inactive) | -0.163 (inactive) | -1 | -0.179 | -1.23 | 0.0748 | -0.972 | -0.262 (inactive) | 0.007 | 1.4 (inactive) | -0.107 (inactive) | -0.142 (inactive) | 0.135 (inactive) | -0.0621 | -2.02 (inactive) | 0.426 (inactive) | -0.0735
